{"source": "paper PMC7819943", "about": "“Rice protein-binding microarrays: a tool to detect cis-acting elements near promoter regions in rice”", "note": "Whole data set: some 68,000 sequences, median “fluorescence intensity (a.u.)” near 9,100, cut for the highest 2% near 16,000. The list comes from a sample in which the highest values are over-represented; it also holds similar and randomly drawn sequences.", "data": [{"target": "OsWRKY34 (Oryza sativa, UniProt Q0JBA9 1-250)", "sequence (Q0JBA9 entry or part of it)": "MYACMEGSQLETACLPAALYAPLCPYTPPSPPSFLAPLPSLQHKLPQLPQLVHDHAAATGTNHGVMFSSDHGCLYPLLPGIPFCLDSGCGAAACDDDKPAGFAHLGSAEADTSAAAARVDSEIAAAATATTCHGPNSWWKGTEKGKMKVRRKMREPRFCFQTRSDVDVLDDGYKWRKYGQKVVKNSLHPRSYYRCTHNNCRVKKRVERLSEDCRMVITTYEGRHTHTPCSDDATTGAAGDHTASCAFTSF", "experiment": "protein-binding microarray (RPBM); PBS, 2% BSA, 51.3 ng/ul salmon testes DNA, 50 uM zinc acetate, 200 nM TF, 25 C, 1 h; high values mean tight binding", "settings": "protein: recombinant; tags: N-terminal polyhistidine and DsRed monomer fusion (pET32a); label: CyDye5-dUTP incorporated in the synthesized complementary strand; 3' TTTTT single-stranded linker to array surface; dsDNA, one strand shown", "procedure,_shortened": "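Binding signal is reported as fluorescence intensity per feature (arbitrary units) from an Axon 4000B scanner. Incubation used 200 nM of each Ni–NTA-purified, N-terminally polyhistidine- and DsRed-fused transcription factor from E. coli BL21-CodonPlus on a double-stranded custom Agilent array for 1 h at 25 °C, with 50 µM zinc acetate in the buffer, followed by washing.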", "values": [{"sequence": "TGGTGTCTCATAATTCTCTACATGGTATCAAATACTGGTTCGGAGTCACCTAGTGCAG", "binding signal": "9610 fluorescence intensity (a.u.)"}, {"sequence": "TTTTCTCACATGTTTGACCATTCGTCTTATTCAAAAATTTCGGAGTCACCTAGTGCAG", "binding signal": "9990 fluorescence intensity (a.u.)"}, {"sequence": "AGGGCGCCGTCGTTCGTCATGCTGCTTCCGCCGCATCCTGCGGAGTCACCTAGTGCAG", "binding signal": "9240 fluorescence intensity (a.u.)"}, {"sequence": "TATATTGTCTGTTTTCTCTTGAATCTTTCCTATCCAGTAGCGGAGTCACCTAGTGCAG", "binding signal": "8490 fluorescence intensity (a.u.)"}, {"sequence": "TACTCCCTCTGTTTTTTAATAGATGACGCCGTTGACTTTTCGGAGTCACCTAGTGCAG", "binding signal": "17100 fluorescence intensity (a.u.)"}, {"sequence": "TCCCTCCCGTCTCGTCTCCGCTCATTGCGCCATCTCGCGCCGGAGTCACCTAGTGCAG", "binding signal": "8660 fluorescence intensity (a.u.)"}, {"sequence": "CGGGTAGGGTGGGGTGGGGCGGGGTGGGGTTGGCGGCGACCGGAGTCACCTAGTGCAG", "binding signal": "39500 fluorescence intensity (a.u.)"}, {"sequence": "CAAGATGGGTCGGGTTGGGTGGGGTTACTCGCACTAGCACCGGAGTCACCTAGTGCAG", "binding signal": "22300 fluorescence intensity (a.u.)"}, {"sequence": "CCTCTTCGAAGCCGTGAAATCTCAGCCGTCCATCCATGATCGGAGTCACCTAGTGCAG", "binding signal": "9040 fluorescence intensity (a.u.)"}, {"sequence": "CGAGAGAGAGAGGGGAGGGTTTTGGGTTGTGCTTAGGTTTCGGAGTCACCTAGTGCAG", "binding signal": "13100 fluorescence intensity (a.u.)"}, {"sequence": "TCGTTGGTGGGTAGGTGGTGGAGATGGTGGTGGCGGCGGGCGGAGTCACCTAGTGCAG", "binding signal": "15600 fluorescence intensity (a.u.)"}, {"sequence": "CCCGACCCAAACCTCACCGCCGCCGTCGCCGTTGCCGCCGCGGAGTCACCTAGTGCAG", "binding signal": "8310 fluorescence intensity (a.u.)"}, {"sequence": "CCATTATGGTGTTTCTTAGTTGTTTTTTTTGCCTTTTACTCGGAGTCACCTAGTGCAG", "binding signal": "8470 fluorescence intensity (a.u.)"}, {"sequence": "TGTAAGCTTATGTGTCATCTTTCTTTGTTTGTGAAGAACCCGGAGTCACCTAGTGCAG", "binding signal": "8190 fluorescence intensity (a.u.)"}, {"sequence": "CGCCGCCACCGCGACTCCTCGCATTCGTCCCCACCACATCCGGAGTCACCTAGTGCAG", "binding signal": "9990 fluorescence intensity (a.u.)"}, {"sequence": "TCTTCTTCTTGTTTCGGCTTCCGCCTCCGTCCCGCGCGCGCGGAGTCACCTAGTGCAG", "binding signal": "13800 fluorescence intensity (a.u.)"}, {"sequence": "CCGTATTTTAATGTATATGACACCGTTGACTTTTTGACCACGGAGTCACCTAGTGCAG", "binding signal": "40800 fluorescence intensity (a.u.)"}, {"sequence": "GAGAGAGGAAGAACAGTACGTGTCTAGGGGCATTTTGGTACGGAGTCACCTAGTGCAG", "binding signal": "9700 fluorescence intensity (a.u.)"}, {"sequence": "CTTTTTAGCATATGTTTGACCGTTTGTCTTATTTAAAATACGGAGTCACCTAGTGCAG", "binding signal": "9700 fluorescence intensity (a.u.)"}, {"sequence": "GGTATTGTTGATACTTTCAGTTTTCGCATTTGTTCGCTTCCGGAGTCACCTAGTGCAG", "binding signal": "9230 fluorescence intensity (a.u.)"}, {"sequence": "GCGTGTGTTCTTGTGCTGGATTGTGGAGTTCTTGATCCCTCGGAGTCACCTAGTGCAG", "binding signal": "10000 fluorescence intensity (a.u.)"}, {"sequence": "AGGTTATAAGACGTTTTGACTTTGGTTAAAGTCAAACTACCGGAGTCACCTAGTGCAG", "binding signal": "9600 fluorescence intensity (a.u.)"}, {"sequence": "GTGGTCCGGTGGTGGGGTGATGGGGCGTGGCGGTTCTGTCCGGAGTCACCTAGTGCAG", "binding signal": "15400 fluorescence intensity (a.u.)"}, {"sequence": "AATTCAAATTCATACTGTTCAAACAAAGTCATATAGAAAACGGAGTCACCTAGTGCAG", "binding signal": "28600 fluorescence intensity (a.u.)"}, {"sequence": "GCGGGGTTCGTGGTGTGTGCGTGTGCGTCTCTCTCTGTCTCGGAGTCACCTAGTGCAG", "binding signal": "21100 fluorescence intensity (a.u.)"}, {"sequence": "TGATTTTTTTTTTGTTTCACAGTGCACAGACCAATGTTTCCGGAGTCACCTAGTGCAG", "binding signal": "8320 fluorescence intensity (a.u.)"}, {"sequence": "CTCCTGCTTCTCTGTTCTTTCCATTCTCCTCCTTTTTTTCCGGAGTCACCTAGTGCAG", "binding signal": "14600 fluorescence intensity (a.u.)"}, {"sequence": "CTCTCCCGGTCGCGCCGCCATCTCCTCTCCCAATCGCGCGCGGAGTCACCTAGTGCAG", "binding signal": "8860 fluorescence intensity (a.u.)"}, {"sequence": "GCTATGTAATGTCCCATCCGTGCTGTATAGTTTGGGTTTTCGGAGTCACCTAGTGCAG", "binding signal": "17200 fluorescence intensity (a.u.)"}, {"sequence": "AAACAATCCGACGGCCCGTATTCCGTGGTCCACGGCCACGCGGAGTCACCTAGTGCAG", "binding signal": "9020 fluorescence intensity (a.u.)"}, {"sequence": "TTCTCTACATTGTTCATTTAGTATTTTTTTCTTTTCATTTCGGAGTCACCTAGTGCAG", "binding signal": "10700 fluorescence intensity (a.u.)"}, {"sequence": "TACCGAACCTTTGGCATATTGACCCTTTTGGCCTTTTATACGGAGTCACCTAGTGCAG", "binding signal": "12200 fluorescence intensity (a.u.)"}, {"sequence": "CCTCATTTGCTTCTTCTTCTTCTTCCTCCTCTTTGTTTCACGGAGTCACCTAGTGCAG", "binding signal": "9120 fluorescence intensity (a.u.)"}, {"sequence": "CTCTCTCCTACTGTAGGCCACCACCACCGCGACCGCACGACGGAGTCACCTAGTGCAG", "binding signal": "9340 fluorescence intensity (a.u.)"}, {"sequence": "CTCCGTCCTTAAATATTTGACGTCGTTGACTTTTTTAAACCGGAGTCACCTAGTGCAG", "binding signal": "26000 fluorescence intensity (a.u.)"}, {"sequence": "CTGTTGGTCAATCGCCGAACTTACCGCCGCGCCGGCCATGCGGAGTCACCTAGTGCAG", "binding signal": "9410 fluorescence intensity (a.u.)"}, {"sequence": "GATATGCATTTTCCCTGCTTTCCCTGCTTTTCCCCTTTTTCGGAGTCACCTAGTGCAG", "binding signal": "16400 fluorescence intensity (a.u.)"}, {"sequence": "AGCATATCAGCCACTCTTTCTTCTTTGTCTTTATCAACTCCGGAGTCACCTAGTGCAG", "binding signal": "8250 fluorescence intensity (a.u.)"}, {"sequence": "TATATCTATATGCCATATCATCTGTCTATCCTTTGTAAAGCGGAGTCACCTAGTGCAG", "binding signal": "8740 fluorescence intensity (a.u.)"}, {"sequence": "CCTACACACGAAACCTCCGCGCCTCATCCGGGCTTCGCGACGGAGTCACCTAGTGCAG", "binding signal": "10600 fluorescence intensity (a.u.)"}, {"sequence": "ATCGTACCATTATTCAAAATTTTAAATAGTTACATGTTCACGGAGTCACCTAGTGCAG", "binding signal": "8120 fluorescence intensity (a.u.)"}, {"sequence": "TAGCTAGCTCTTGTACAGGTTTCCTCACCTGCTGTATCGACGGAGTCACCTAGTGCAG", "binding signal": "8060 fluorescence intensity (a.u.)"}]}]}
